About 750 (31%) of roughly 2,400 compounds were called active. Some of the results follow. A number with no mark means an inactive call.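 The calls were made as follows: active = median signal gain over dofetilide-blocked control wells reaching their mean plus 3 SD, so readout 1 at least 0; inactive = the rest.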

The target of this assay is Voltage-gated inwardly rectifying potassium channel KCNH2 (Homo sapiens) (UniProt Q12809). Description: hERG protection against dofetilide inhibition, confirmation, cell-based, thallium flux, duplicate retest, dofetilide IC70 (AID 1835). The note with it: hERG cell line, FluxOR thallium flux, dofetilide-blocked; at 10 µM; hits give high values. (Block of hERG is tested as a sign of cardiac risk.)
Voltage-gated inwardly rectifying potassium channel KCNH2 (Homo sapiens), sequence (Q12809 whole entry, looked up): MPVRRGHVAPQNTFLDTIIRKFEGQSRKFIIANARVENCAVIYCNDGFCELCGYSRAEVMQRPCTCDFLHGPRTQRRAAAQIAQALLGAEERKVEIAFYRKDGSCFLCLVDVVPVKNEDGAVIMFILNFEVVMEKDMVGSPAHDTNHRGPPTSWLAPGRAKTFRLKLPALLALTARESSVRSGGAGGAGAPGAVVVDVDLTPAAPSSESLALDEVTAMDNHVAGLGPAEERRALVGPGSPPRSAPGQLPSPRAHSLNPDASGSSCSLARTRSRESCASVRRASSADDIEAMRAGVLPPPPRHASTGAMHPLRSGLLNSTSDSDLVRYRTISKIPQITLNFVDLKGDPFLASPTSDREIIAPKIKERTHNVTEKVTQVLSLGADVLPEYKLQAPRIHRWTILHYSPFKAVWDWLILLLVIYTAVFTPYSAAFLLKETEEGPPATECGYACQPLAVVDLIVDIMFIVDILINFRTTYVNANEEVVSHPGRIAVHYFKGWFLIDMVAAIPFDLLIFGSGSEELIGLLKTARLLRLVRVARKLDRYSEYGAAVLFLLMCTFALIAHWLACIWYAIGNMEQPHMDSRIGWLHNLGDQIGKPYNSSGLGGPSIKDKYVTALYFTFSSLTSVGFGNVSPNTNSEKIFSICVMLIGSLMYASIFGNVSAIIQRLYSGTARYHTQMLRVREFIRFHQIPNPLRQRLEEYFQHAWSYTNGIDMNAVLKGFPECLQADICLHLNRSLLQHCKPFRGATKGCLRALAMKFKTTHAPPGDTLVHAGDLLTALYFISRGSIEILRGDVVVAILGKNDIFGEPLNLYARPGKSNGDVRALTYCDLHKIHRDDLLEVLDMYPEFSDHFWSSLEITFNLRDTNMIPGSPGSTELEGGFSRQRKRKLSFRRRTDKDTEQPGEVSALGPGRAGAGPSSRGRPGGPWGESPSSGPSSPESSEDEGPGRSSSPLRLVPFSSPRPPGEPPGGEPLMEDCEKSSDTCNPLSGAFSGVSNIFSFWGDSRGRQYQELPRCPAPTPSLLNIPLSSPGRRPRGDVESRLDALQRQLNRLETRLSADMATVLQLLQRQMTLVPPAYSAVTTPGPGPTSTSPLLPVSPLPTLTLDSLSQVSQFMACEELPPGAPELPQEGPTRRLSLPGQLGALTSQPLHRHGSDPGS
`CCOc1c(OC)ccc2c3c(c(=O)oc12)CCCC3`: the activity increase over dofetilide control, less the hit threshold is -20%. With `Cc1cccc(/C=C/C(=O)c2cc(Br)ccc(=O)c2O)c1`, the activity increase over dofetilide control, less the hit threshold is -14%. As to `O=C(N/N=C/c1ccsc1)C1CC1`, the activity increase over dofetilide control, less the hit threshold is -4%. The figure for `S=c1[nH]cc(Cc2ccccc2)s1` is -5%; for `CN(C)c1ccc(N=Nc2ccc(C(=O)O)cc2)cc1` it is -4%. The value for `CCN1CCN(C(=O)c2ccc(Cn3c(=O)[nH]c4cc(OC)c(OC)cc4c3=O)cc2)CC1` was -17%; that for `O=C(Nc1nnc(-c2ccc3c(c2)CCCC3)o1)c1ccc(Cl)cc1Cl` was 9% (active). The value for `Cc1ccc(-c2csc3nc[nH]c(=S)c23)cc1C` was 36% (active); that for `CCCCOC(=O)c1ccc(NC(=S)NC(=O)c2c(Br)c(C)nn2C)cc1` was 38% (active). As for `CS(=O)(=O)N(CCc1ccccc1)CC(=O)N1CCN(c2ccc(F)cc2)CC1`, the activity increase over dofetilide control, less the hit threshold is -9%.

For `COC(=O)/C=C1\S/C(=N/N=C/c2ccco2)NC1=O`, the activity increase over dofetilide control, less the hit threshold is -10%.

For `COc1ccc(OC)c(S(=O)(=O)Nc2ccc(O)c3ccccc23)c1`, the activity increase over dofetilide control, less the hit threshold is -4%.

In the case of `COc1ccc(-c2c(C)c3ccc(OCC(C)=O)cc3oc2=O)cc1`, the activity increase over dofetilide control, less the hit threshold was -20%. As to `Cc1ccccc1Cn1nc(C)c(NC(=O)c2ccccc2)c1C`, the activity increase over dofetilide control, less the hit threshold is 25% (active). With `CC1(OC(=O)c2ccc(Cl)nc2)C(=O)C=C2C=C(c3ccc(C#N)cc3)OC=C2C1=O` (stereo unspecified), the activity increase over dofetilide control, less the hit threshold was -3%. The value for `CC(=O)C1=C(O)C(=O)N(c2cccnc2)C1c1ccc(Cl)cc1` (stereo unspecified) was -30%; that for `CCCOc1ccc(CN(CCC#N)C(=S)NC(=O)c2ccccc2)cc1` was 9% (active); that for `O=C(CN1C(=O)c2cccc3cccc1c23)Nc1cccnc1` was -17%. For the molecule `C#CCN1C(=O)S/C(=C\c2ccc(-c3ccc(C(=O)O)cc3C)o2)C1=O`, the activity increase over dofetilide control, less the hit threshold is 1% (active). Take `O=C(Cc1ccc(Cl)cc1)Nc1cccc(-c2nnc(-c3ccco3)o2)c1`: the activity increase over dofetilide control, less the hit threshold is -15%.

As for `O=C(NNC(=O)C12CC3CC(CC(O)(C3)C1)C2)c1ccccc1O`, the activity increase over dofetilide control, less the hit threshold is -4%. Regarding `CC(C)(C)c1nc(SCC(=O)N2CCCC2)c2ccccc2n1`, the activity increase over dofetilide control, less the hit threshold is -15%.

Take `COc1cc(/C=C2/SC(=S)N(CC(=O)O)C2=O)ccc1OCC(=O)Nc1ccc(C)c(C)c1`: the activity increase over dofetilide control, less the hit threshold was 89% (active). The figure for `CCOC(=O)c1c(NC(=S)NC)sc2c1CC(C)(C)SC2` is 79% (active); for `CCc1ccc(C(=O)CSc2nc3ccccc3c(=O)[nH]2)cc1` it is -16%. The figure for `C=CCn1c(=S)[nH]c2sc3c(c2c1=O)CCCC3` is 30% (active); for `C=CCN(CC=C)C(=S)NC(=O)c1ccc(C)c(Br)c1` it is 100% (active). In the case of `O=C(NNc1nc2c(F)cccc2s1)c1cc(=O)c2ccccc2o1`, the activity increase over dofetilide control, less the hit threshold was 6% (active). Turning to `CN(C(=O)c1ccc(Cl)c(S(=O)(=O)N2CCOCC2)c1)c1ccccc1C(=O)O`, the activity increase over dofetilide control, less the hit threshold was 7% (active).

With `CCCCc1c(C)[nH]c(C(=O)OCC)c1C`, the activity increase over dofetilide control, less the hit threshold was -14%. As to `Cc1ccc(/C=N/N2C(=O)c3ccccc3NC2c2ccc(C)cc2)cc1` (stereo unspecified), the activity increase over dofetilide control, less the hit threshold was -7%. The figure for `Cc1cc2c(cc(C(=O)OC(C(=O)NCc3ccco3)C(C)C)n2C)o1` (stereo unspecified) is 2% (active). The figure for `CCOC(=O)c1c(NS(=O)(=O)c2ccc(Br)cc2)sc2c1CCC2` is 68% (active); for `O=C1C2C3C=CC(C4CC34)C2C(=O)N1/N=C/c1ccc(-c2ccc(F)cc2[N+](=O)[O-])o1` (stereo unspecified) it is -1%; for `Cc1ccc(C(C)NC(=O)C2CCCC2)cc1C` (stereo unspecified) it is 4% (active). The figure for `COC(=O)c1ccc(-n2c(C)nc(=O)c(-c3ccccc3)c2C)cc1` is -13%. For `Oc1c(Cl)cc(Cl)cc1/C=N/c1nccs1`, the activity increase over dofetilide control, less the hit threshold was -11%. `Cc1cc(C)cc(-n2nnc(C(=O)NCc3ccc4c(c3)OCO4)c2N)c1`: the activity increase over dofetilide control, less the hit threshold was -19%. The value for `O=C(CSc1nc2ccccc2o1)NCc1n[nH]c(=O)c2ccccc12` was -4%.

As for `O=C(O)CN1C(=O)c2ccc(Oc3ccc4c(c3)C(=O)N(CC(=O)O)C4=O)cc2C1=O`, the activity increase over dofetilide control, less the hit threshold was -10%. As to `Cc1ccc(CNC(=O)c2ccc(CNc3c(N4CCCC4)c(=O)c3=O)cc2)cc1`, the activity increase over dofetilide control, less the hit threshold was -7%.

Regarding `C[n+]1ccccc1COc1ccc(C(C)(C)C)cc1`, the activity increase over dofetilide control, less the hit threshold is -15%. The value for `CCCCNC1=CC(=O)C(=O)c2ccccc21` was -9%; that for `Cc1[nH]n(-c2ccc(Cl)cc2)c(=O)c1/C=N/c1nnc(-c2ccccc2)s1` was 106% (active). With `COc1ccc(NC(=O)c2onc(C)c2Cl)cc1`, the activity increase over dofetilide control, less the hit threshold was -10%. The value for `Cc1cccc(NC(=S)N/N=C2\CC(C)(C)Oc3ccc(O)cc32)c1` was -5%.

Regarding `CC1(C)Cc2c(ccc3ccccc23)C2=C(C(=O)N3CCCC3)C(=O)C(=O)N21`, the activity increase over dofetilide control, less the hit threshold is -16%.

As to `CCCN(CC(=O)Nc1ccccc1C)C(=O)CCl`, the activity increase over dofetilide control, less the hit threshold was -13%. The figure for `O=C(NCC(c1cccs1)N1CCOCC1)c1cc(S(=O)(=O)N2CCOCC2)ccc1F` (stereo unspecified) is -22%. The figure for `CCOC(=O)C1=C(c2ccccc2)NC(=O)NC1c1ccc(O)c(Cl)c1` (stereo unspecified) is 5% (active); for `O=C(c1ccc2c(c1)N(Cc1ccccc1F)C(=O)c1ccccc1S2(=O)=O)N1CCCC1` it is -10%; for `COc1cccc2sc(Nc3nnc(-c4ccc(F)cc4)o3)nc12` it is 83% (active). The value for `Cc1ccc2c(c1)C1CN(C)CCC1N2C(=S)NC(=O)c1ccc(Br)cc1` (stereo unspecified) was -26%; that for `CSC(=S)N/N=C/c1ccc(Br)cc1` was 46% (active).

Consider `COCc1cc(C)nc(OCC(=O)N/N=C/c2ccc(-c3cc([N+](=O)[O-])ccc3Cl)o2)c1C#N`, for which the activity increase over dofetilide control, less the hit threshold is -7%. With `CSC(=S)N/N=C/c1ccccc1`, the activity increase over dofetilide control, less the hit threshold was 34% (active).

With `COc1ccc(S(=O)(=O)N(CCc2ccccc2)CC(=O)O)cc1`, the activity increase over dofetilide control, less the hit threshold was -12%. The value for `C/C(=N\NC(=O)COc1ccc(C)cc1C(C)C)c1ccc(-n2ccnc2)cc1` was 6% (active); that for `Cc1c(OC(C)C(=O)NCCN2CCOCC2)ccc2c3c(c(=O)oc12)CCC3` (stereo unspecified) was 3% (active); that for `O=[N+]([O-])c1ccc(O)c2ncccc12` was -8%. The figure for `O=C(c1ccco1)N(c1ccccn1)c1ccccn1` is -13%.

In the case of `CC(=O)Nc1ccccc1C(=O)C(=O)Nc1ccccc1`, the activity increase over dofetilide control, less the hit threshold was -23%. Regarding `Cc1[nH]n2c(=O)cc(C(C)(C)C)nc2c1-c1ccccc1`, the activity increase over dofetilide control, less the hit threshold is 14% (active). The value for `C=CCOc1ccccc1/C=c1\sc2nc(=O)c(C)nn2c1=O` was -7%.

On to `COc1ccc(CCNS(=O)(=O)c2csc(C(N)=O)c2)cc1OC`, for which the activity increase over dofetilide control, less the hit threshold is -14%.

As for `CCCCNC(=S)NC(=O)c1ccc([N+](=O)[O-])cc1`, the activity increase over dofetilide control, less the hit threshold was -4%. The value for `Cc1cccc(/C=N/NC(=O)c2cc(Br)ccc2O)n1` was 0%; that for `O=C(N1CCOCC1)N1CCC(c2nc(-c3ccc(S(=O)(=O)N4CCOCC4)cc3)no2)CC1` was -12%; that for `Cc1cccc(C(=O)CC(=O)c2cc(Cl)ccc2O)c1` was -7%. Consider `COc1ccc(NC(=O)c2cn(-c3ccccc3)nc2-c2ccncc2)cc1`, for which the activity increase over dofetilide control, less the hit threshold is 40% (active). The figure for `CC(Oc1ccc(Cl)cc1Cl)C(=O)NC(=S)N1CCc2ccccc21` (stereo unspecified) is 36% (active); for `Cc1ccc(C(=O)NNC(=S)NC(=O)c2ccc(Cl)cc2)cc1` it is -23%; for `Cn1c(=O)c2c(ncn2CC(=O)OCc2ccccc2)n(C)c1=O` it is -11%.

On to `CC(C)(C)c1ccc(C(=O)CC(=O)c2cc(Cl)ccc2O)cc1`, for which the activity increase over dofetilide control, less the hit threshold was 17% (active).

Consider `COc1ccc(OC)c(S(=O)(=O)NCc2cn3cccc(C)c3n2)c1`, for which the activity increase over dofetilide control, less the hit threshold was -17%. The figure for `CCCCc1c(O)nc(SCC(=O)N2CCOCC2)[nH]c1=O` is -10%. Consider `CSc1nc(C)c(Cc2ccccc2)c(=O)[nH]1`, for which the activity increase over dofetilide control, less the hit threshold was -20%. For the molecule `O=C(NCc1cccs1)C1CCC(CNS(=O)(=O)c2cccs2)CC1` (stereo unspecified), the activity increase over dofetilide control, less the hit threshold was -16%.

On to `Cc1ccc(-c2nnn(CC(=O)N(CC3CCCO3)C(C(=O)NC3CCCC3)c3ccc(O)cc3)n2)o1` (stereo unspecified), for which the activity increase over dofetilide control, less the hit threshold was -7%. Turning to `Cc1cc(SCC(=O)c2cccc([N+](=O)[O-])c2)nc(=O)[nH]1`, the activity increase over dofetilide control, less the hit threshold is -9%. The figure for `O=C1CC(N2CCN(c3ccccc3Cl)CC2)C(=O)N1c1ccc(F)cc1` (stereo unspecified) is -10%. Consider `O=c1[nH]c2ccc(S(=O)(=O)NCc3ccccc3)cc2[nH]1`, for which the activity increase over dofetilide control, less the hit threshold is -5%. `c1ccc(SSc2ccccn2)nc1`: the activity increase over dofetilide control, less the hit threshold is -21%. With `CN(C)NC(=O)C(NC(=O)c1ccc(N)cc1)C12CC3CC(CC(C3)C1)C2` (stereo unspecified), the activity increase over dofetilide control, less the hit threshold is -10%. The value for `Cc1ccc(C(C(=O)NC(C)(C)C)N(Cc2cccnc2)C(=O)C(=O)NC2CCCCC2)o1` (stereo unspecified) was 0% (active). The value for `Cc1cc2nccc(-c3ccc(Cl)cc3Cl)n2n1` was -3%. Turning to `CCn1c2ccccc2c2cc(NC(=O)COc3ccccc3)ccc21`, the activity increase over dofetilide control, less the hit threshold was -20%. In the case of `O=c1c(O)c(-c2cccs2)oc2ccc(Cl)cc12`, the activity increase over dofetilide control, less the hit threshold is 92% (active). Regarding `CN(CC(=O)Nc1ccc(Cl)cc1)C(=O)c1cccc(S(=O)(=O)NCc2ccccc2)c1`, the activity increase over dofetilide control, less the hit threshold is -18%. The value for `COc1ccc(NC(=O)C2CCN(S(=O)(=O)c3cn(C)nc3C)CC2)cc1` was -12%; that for `C=CCNC(=S)Nc1sc2c(c1C(=O)OCC)CC(C)(CC)OC2` (stereo unspecified) was 15% (active); that for `O=[N+]([O-])c1cc(F)c2cccnc2c1O` was -6%.

Take `CC1CCN(C(=S)NC(=O)c2cccs2)CC1`: the activity increase over dofetilide control, less the hit threshold was 10% (active). The value for `O=C(NC1CCN(c2ncccn2)CC1)c1c(F)cccc1F` was -2%; that for `C=CCN(c1cccc(C(F)(F)F)c1)S(=O)(=O)c1cccc(C(=O)OCC(=O)Nc2ccccc2)c1` was -6%; that for `NC(=O)[C@@H]1CCCN1Cc1nc(Cc2ccccc2Cl)no1` was -15%. As to `O=C(CCN1C(=O)/C(=C/c2cccs2)SC1=S)Nc1cccc(C(=O)O)c1`, the activity increase over dofetilide control, less the hit threshold was -13%. Take `Cc1ccc(OCCC(=O)OC(C)C(=O)Nc2ccc(Cl)cn2)cc1` (stereo unspecified): the activity increase over dofetilide control, less the hit threshold is -11%. As for `COc1ccccc1NC(=O)C(=O)NNC(=O)COc1ccc2ccccc2c1`, the activity increase over dofetilide control, less the hit threshold is 94% (active). The figure for `CCOC(=O)N1CCC(N2C(=O)c3ccccc3C2Nc2cccnc2)CC1` (stereo unspecified) is 11% (active); for `COc1ccc(Cc2c(O)nc(SCC(=O)NC(C)(C)C)[nH]c2=O)cc1` it is -17%.

For the origin of these results see PubChem BioAssay AID1835 (Johns Hopkins Ion Channel Center, 2009).
